{"source": "PubChem BioAssay (Tox21)", "note": "Where “and” joins values, the source holds several entries; their conditions need not be identical. Identical values can stand only once. Inconclusive results are not listed. A call without a number means that no potency is given here. Unmarked numbers belong to inactive results. Calls of active or inactive are those of the source. Unless noted, the call rests on the fitted dose curve."}
{"tested_on": "not listed separately", "assay": "qHTS assay to identify small molecule antagonists of the thyroid receptor (TR) signaling pathway (AID 743065; active means well fitted inhibition curve with a large enough effect in the repeat runs; further: nearly all actives have a fitted effect of over 55% in size; further: potency means the concentration at half of the fitted maximal effect)", "details": "GH3.TRE-Luc, T3-stimulated luciferase inhibition, 23.5 h; series mostly up to 70.3 µM; activity, negative = inhibition: at the top concentration", "how_it_was_run": "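GH3.TRE-Luc rat pituitary cells (two TREs driving luciferase) were dosed with compound, then stimulated with 1 nM T3 (final) for 23.5 h at 37 C. ONE-Glo luminescence was the read-out, with CellTiter-Fluor fluorescence as the cytotoxicity counter-screen.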"}
{"smiles": "CCCCOC(=O)COC(=O)c1ccccc1C(=O)OCCCC", "Potency": "inactive"}
{"smiles": "CC(C)=CC1C(C(=O)OCc2cccc(Oc3ccccc3)c2)C1(C)C", "note": "(stereo not given)", "Potency": "inactive"}
{"smiles": "Clc1cccc(C(Cl)(Cl)Cl)n1", "Potency": "inactive"}
{"smiles": "CSc1nc(NC(C)C)nc(NC(C)C)n1", "Potency": "inactive"}
{"smiles": "CNC(=O)CSP(=S)(OC)OC", "Potency": "inactive"}
{"smiles": "OC(c1ccc(Cl)cc1)(c1cncnc1)c1ccccc1Cl", "note": "(stereo not given)", "Potency": "61.1 µM (active)"}
{"smiles": "CCC/C=N/O", "Potency": "inactive"}
{"smiles": "C[C@]12CCC(=O)C=C1CC[C@@H]1[C@@H]2CC[C@@]2(C)[C@H]1CC[C@]2(C)O", "Potency": "10.6 µM (active) and 24.5 µM (active)"}
{"tested_on": "thyroid hormone receptor (rat, GH3 cells)", "assay": "qHTS assay to identify small molecule agonists of the thyroid receptor (TR) signaling pathway (AID 743066)", "details": "GH3.TRE-Luc cells, TR agonist luciferase, 24 h; series mostly up to 83.9 µM; activation: at the top concentration", "units": {"activation": "%"}}
{"smiles": "CN(C)c1nc(=O)n(C2CCCCC2)c(=O)n1C", "Potency": "inactive"}
{"smiles": "Clc1ccc(C(Cl)(Cl)Cl)cc1", "Potency": "inactive"}
{"smiles": "CCOP(=S)(OCC)SCn1c(=O)oc2cc(Cl)ccc21", "Potency": "inactive"}
{"smiles": "COc1ccc(O)c(C(C)(C)C)c1", "Potency": "inactive"}
{"smiles": "CC1=C(C(=O)Nc2ccccc2)SCCO1", "Potency": "inactive"}
{"smiles": "CCCCOCCOC(C)=O", "activation": 0.237}
{"smiles": "CNC(=O)Oc1cccc2c1OC(C)(C)C2", "Potency": "inactive"}
{"smiles": "O=NN(c1ccccc1)c1ccccc1", "Potency": "inactive"}
{"smiles": "O=C(O)CF", "Potency": "inactive"}
{"smiles": "CCOP(=S)(OCC)SCSC(C)(C)C", "Potency": "inactive"}
{"smiles": "CCOS(=O)(=O)OCC", "Potency": "inactive"}
{"smiles": "ClC(Cl)=C(Cl)C(Cl)=C(Cl)Cl", "Potency": "inactive"}
{"smiles": "CC1(C)Cc2cccc(O)c2O1", "Potency": "inactive"}
{"smiles": "CC(C)COC(=O)c1ccccc1C(=O)OCC(C)C", "Potency": "inactive"}
{"smiles": "N#Cc1cccnc1", "Potency": "inactive"}
{"smiles": "ClC(Cl)(Cl)c1ccccc1", "Potency": "inactive"}
{"smiles": "CCCCOCC1CO1", "note": "(stereo not given)", "Potency": "inactive"}
{"smiles": "CCCCCCCCCCCCCl", "Potency": "inactive"}
{"smiles": "CCC1(c2ccc(N)cc2)CCC(=O)NC1=O", "note": "(stereo not given)", "Potency": "inactive"}
{"smiles": "C=C(C)C#N", "Potency": "inactive"}
{"smiles": "Cc1cccc(N=Nc2ccc(N(C)C)cc2)c1", "activation": 6.66}
{"smiles": "O=NN1CCOCC1", "Potency": "inactive"}
{"smiles": "c1ccc2c(c1)Nc1ccccc1S2", "Potency": "inactive"}
{"smiles": "CC[n+]1c(-c2ccccc2)c2cc(N)ccc2c2ccc(N)cc21", "Potency": "inactive"}
{"smiles": "COc1ccc(C=O)cc1OC", "Potency": "inactive"}
{"smiles": "CC(C)Nc1nc(Cl)nc(NC(C)C)n1", "Potency": "inactive"}
{"smiles": "O=[N+]([O-])/N=C1\\NCCN1Cc1ccc(Cl)nc1", "Potency": "inactive"}
{"smiles": "CCOC(=O)c1ccccc1N", "Potency": "inactive"}
{"smiles": "CN(C)P(=O)(N(C)C)N(C)C", "Potency": "inactive"}
{"smiles": "CCCCOC(=O)COC(=O)c1ccccc1C(=O)OCCCC", "Potency": "inactive"}
{"smiles": "CC(C)=CC1C(C(=O)OCc2cccc(Oc3ccccc3)c2)C1(C)C", "note": "(stereo not given)", "Potency": "inactive"}
{"smiles": "Clc1cccc(C(Cl)(Cl)Cl)n1", "Potency": "inactive"}
{"smiles": "CSc1nc(NC(C)C)nc(NC(C)C)n1", "Potency": "inactive"}
{"smiles": "CNC(=O)CSP(=S)(OC)OC", "Potency": "inactive"}
{"smiles": "OC(c1ccc(Cl)cc1)(c1cncnc1)c1ccccc1Cl", "note": "(stereo not given)", "Potency": "inactive"}
{"smiles": "CCC/C=N/O", "Potency": "inactive"}
{"smiles": "C[C@]12CCC(=O)C=C1CC[C@@H]1[C@@H]2CC[C@@]2(C)[C@H]1CC[C@]2(C)O", "Potency": "inactive"}
